Compound activity: PubChem, National Center for Advancing Translational Sciences (NCATS)
Sampled rows, rich in hits. Any-hit rate of the full collection: about 10%.
HP1b chromo inh = HTS for Inhibitors of HP1-beta Chromodomain Interactions with Methylated Histone Tails; Chromobox protein homolog 1 (Homo sapiens), P83916; AlphaScreen HP1-beta / biotin-H3K9me3 peptide binding; Potency, µM (titrated, usually from 114 µM), inactives show at the highest dose activity change, negative = inhibition, usual class: inhibitors; 390,000 compounds, 0.56% hits; note: nearly all actives have a fitted effect of over 70% in size
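AlphaScreen: HP1-beta (50 nM) preformed 30 min with biotin-H3(1-18)K9me3 peptide (50 nM) in PBS pH 7.4, 0.01% Tween-20. Compound added for 30 min at RT, then streptavidin donor/nickel chelate acceptor beads (10 ug/mL) for 30 min.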
L3MBTL1 inh = qHTS Assay for the Inhibitors of L3MBTL1. Lethal(3)malignant brain tumor-like protein 1 (Homo sapiens), Q9Y468. AlphaScreen L3MBTL1–H3K9me1 peptide binding. Potency, µM (doses to about 57.1 µM), without a hit: top-dose activity, negative = inhibition, most hits filed as inhibitors. 230,000 compounds, 0.66% hits; note: % is set by controls: 0 for no effect and ±100 for the full control effect; nearly all actives have a fitted effect of over 60% in size
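L3MBTL1 (50 nM) pre-complexed 30 min with biotinylated H3(1-15)K9me1 peptide (75 nM), then compounds added for 30 min at room temperature; AlphaScreen streptavidin donor/nickel chelate acceptor beads (10 ug/mL final) read after 30 min dark incubation.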
GLS inhibitor = qHTS for Inhibitors of Glutaminase (GLS); GLS enzymatic activity, qHTS titration; 410,000 compounds, 0.21% hits; Potency, µM (titrated, usually from 45.5 µM), without a hit: at the highest dose activity change, negative = inhibition, usual class: inhibitors; AID 624170, 2012; note: % is set by controls: 0 for no effect and ±100 for the full control effect
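hKGA in 45 mM KH2PO4 (pH 8.2), 0.02% Tween-20 with compound, then 1mM L-Glutamine (stock as added) plus glutamate oxidase/HRP/Amplex red coupling mix. Fluorescence read initially and after 30 min at RT; signal change reflects glutamate formation.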
JMJD2A Tudor = qHTS Assay for Inhibitors of JMJD2A-Tudor Domain | 390,000 compounds, 4.4% hits | AID 504339, 2011 | AlphaScreen JMJD2A-Tudor / H3K4me3 peptide binding | Potency, µM (top dose mostly 114 µM), inactives show top-dose activity change, negative = inhibition, most hits filed as inhibitors | Lysine-specific demethylase 4A (Homo sapiens), O75164; note: % is set by controls: 0 for no effect and ±100 for the full control effect; nearly all actives have a fitted effect of over 50% in size
BAZ2B block = qHTS Assay for Inhibitors of BAZ2B; AlphaScreen BAZ2B-H3K14Ac peptide displacement; Potency, µM (highest dose often 114 µM), without a hit: at the highest dose activity change, negative = inhibition, actives largely listed as inhibitors; 360,000 compounds, 4.4% hits; AID 504333, 2011; note: % is set by controls: 0 for no effect and ±100 for the full control effect; nearly all actives have a fitted effect of over 60% in size
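Multi-concentration screen (max 110 uM) measuring displacement of acetylated histone H3 peptide from BAZ2B by AlphaScreen, using 50 nM protein, 50 nM peptide and 10 ug/mL streptavidin donor plus Ni-chelate acceptor beads.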
G9a inh = qHTS Assay for Inhibitors of Histone Lysine Methyltransferase G9a | Histone-lysine N-methyltransferase EHMT2 (Homo sapiens), Q96KQ7 | G9a H3K9 monomethylation, AlphaScreen, 2 h | Potency, µM (doses to about 102 µM), inactives show at the highest dose activity, negative = inhibition, actives largely listed as inhibitors | AID 504332, 2011 | 350,000 compounds, 8.8% hits; note: % is set by controls: 0 for no effect and ±100 for the full control effect; nearly all actives have a fitted effect of over 75% in size
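Enzyme 20 nM + cpd, 15 min RT; add b-H3K9 pep 500 nM / SAM 20 uM; 2 h RT; anti-H3K9me1 Ab 0.5 ug/mL + SA donor / anti-rabbit acceptor beads 20 ug/mL each, 10 min; AlphaScreen read.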
* hit, by the source's call; ! = not active in a repeat; [ ] = another dose, or the depositor's remark. Calls come from the whole dose curve; as a rule, active = well fitted curve in the direction sought with a large enough effect; inconclusive = small, poorly fitted or top-dose-only effect, or another doubt; inactive = no such curve, though single readings can be large; an effect the other way counts as inactive or inconclusive. Potency is the fitted concentration of half-maximal effect.

Screening Clc1ccc(C2CC(c3ccco3)n3ncnc3N2)cc1Cl (stereo not given) returned HP1b chromo inh 11%, L3MBTL1 inh -7%[11.4 µM], GLS inhibitor -7%, JMJD2A Tudor -15%, BAZ2B block -31% and G9a inh 11µM*.
Screening Cn1cnnc1SCC(=O)c1cc2ccccc2o1 returned HP1b chromo inh 62%, L3MBTL1 inh -5%, GLS inhibitor 2%, JMJD2A Tudor -8%, BAZ2B block -39% and G9a inh inconclusive.
CC(C)c1ccc(NC(=O)CCCc2nc(-c3ccc(Cl)cc3)no2)cc1 was read as HP1b chromo inh 41%, GLS inhibitor -2%, JMJD2A Tudor -3%, BAZ2B block -32% and G9a inh -3%[59 µM].
Screening Cc1oc(-c2cccs2)nc1CS(=O)CC(=O)NC1CCCCCC1 (stereo not given) returned HP1b chromo inh 7%, L3MBTL1 inh 6%, GLS inhibitor 0%, JMJD2A Tudor -22%, BAZ2B block -2% and G9a inh 40µM*.
`Cc1ccccc1Nc1c(-c2cccnc2)nc2ccccn12` gave HP1b chromo inh 38%, GLS inhibitor 4%, JMJD2A Tudor -7%[11.4 µM], BAZ2B block -31% and G9a inh 4%.
Screening Fc1ccc(CNC(=S)NCc2ccc(F)cc2)cc1 returned HP1b chromo inh 29%, L3MBTL1 inh 9%, GLS inhibitor -14%, JMJD2A Tudor 8%, BAZ2B block 0% and G9a inh 16%.
For Cc1cc(NS(=O)(=O)c2ccc(NS(=O)(=O)c3ccc(CC(C)C)cc3)cc2)nc(C)n1 the results were HP1b chromo inh 49%, L3MBTL1 inh -5%[11.4 µM], GLS inhibitor 12%, JMJD2A Tudor -6%, BAZ2B block inconclusive and G9a inh inconclusive.
For COc1cc(/C=N/Nc2nc3ccccc3s2)cc([N+](=O)[O-])c1O the results were HP1b chromo inh inconclusive, L3MBTL1 inh -11%, GLS inhibitor inconclusive, JMJD2A Tudor 40µM*, BAZ2B block 35µM* and G9a inh 32µM*.
Screening c1ccc(CN2CCC(Nc3nc(-c4cccs4)nc4ccccc34)CC2)cc1 returned HP1b chromo inh 3%, L3MBTL1 inh inconclusive, GLS inhibitor -6%, JMJD2A Tudor inconclusive, BAZ2B block inconclusive and G9a inh 35µM*.
Screening COc1ccc(S(=O)(=O)N2CCCOC2CNC(=O)C(=O)NCCCn2ccnc2)cc1 (stereo not given) returned HP1b chromo inh 20%, L3MBTL1 inh 5%, GLS inhibitor 0%, JMJD2A Tudor -12%, BAZ2B block 79µM* and G9a inh 6%.
Screening C#CCCc1cscc1/C=[N+](\[O-])c1ccc(C(=O)OCC)cc1 returned HP1b chromo inh inconclusive, L3MBTL1 inh -4%, GLS inhibitor inconclusive, JMJD2A Tudor 50µM*, BAZ2B block -33% and G9a inh 7%[0.501 µM].
`COc1cc(OC)c(NC(=O)Cn2cnc3sc(C)c(S(=O)(=O)N4CCN(C)CC4)c3c2=O)cc1Cl` gave HP1b chromo inh inconclusive, GLS inhibitor 5%, JMJD2A Tudor -23%, BAZ2B block -10% and G9a inh inconclusive.
`O=C(CCN1CCOCC1)N/N=C/c1cc(Br)cc(Br)c1O` gave HP1b chromo inh 28%, L3MBTL1 inh -15%, GLS inhibitor 11%, JMJD2A Tudor inconclusive and BAZ2B block 56µM*.
For COc1cc(C(CCN2CCN(c3ccccc3)CC2)c2c(OC)cc(OC)c3c(C)cc(=O)oc23)cc(OC)c1OC (stereo not given) the results were HP1b chromo inh -29%, GLS inhibitor 12%, JMJD2A Tudor inconclusive, BAZ2B block inconclusive and G9a inh -119%[59 µM].
Screening CC1(C)CC(=O)c2cc(C#N)c(=O)n(-c3ccc(Cl)cc3)c2C1 returned HP1b chromo inh 36%, GLS inhibitor 0%, JMJD2A Tudor -7%, BAZ2B block 4% and G9a inh 14µM*.
Cc1noc(C)c1-c1ccc2ncnc(NCCN3CCOCC3)c2c1 was read as G9a inh -41%[0.501 µM].
Screening CCn1c(=O)c(C(=O)CN2CCN(S(=O)(=O)c3ccc(C)cc3C)CC2)c(N)n(Cc2ccccc2)c1=O returned HP1b chromo inh 24%, L3MBTL1 inh -5%, GLS inhibitor 7%, JMJD2A Tudor -21%, BAZ2B block -31% and G9a inh 45µM*.
O=C1CC(c2ccccc2)Cc2[nH]c(=O)c(-c3nc(-c4ccc(Cl)c(Cl)c4)cs3)cc21 (stereo not given) was read as HP1b chromo inh 36%, GLS inhibitor -3%, JMJD2A Tudor 1%, BAZ2B block 6% and G9a inh 6%[59 µM].
`CCn1c([N+](=O)[O-])nc2c1c(=O)[nH]c(=O)n2C` gave HP1b chromo inh -3%, L3MBTL1 inh 20%, GLS inhibitor -2%, JMJD2A Tudor -32%, BAZ2B block -15% and G9a inh 40µM*.
`CC(C)C(NS(=O)(=O)c1ccc2c(c1)oc(=O)n2C)C(=O)NCc1ccccc1` (stereo not given) gave HP1b chromo inh 32%, GLS inhibitor -2%, JMJD2A Tudor 6%, BAZ2B block -12% and G9a inh 6%[59 µM].
Screening CCOc1ccc(CNC(=O)C2=Cc3cc(Br)ccc3OC2)cc1OC returned HP1b chromo inh 14%[57 µM], GLS inhibitor 5%, JMJD2A Tudor -24%, BAZ2B block -16% and G9a inh 4%[59 µM].
Screening O=C(NNc1cc(Cl)cc(Cl)c1)C1CCC1 returned HP1b chromo inh 20%, L3MBTL1 inh -2%, GLS inhibitor inconclusive, JMJD2A Tudor -7%, BAZ2B block 4% and G9a inh inconclusive.
Screening CCOC(=O)c1cc2c(C)n(-c3ccc(C)cc3)c(C)c2ccc1=O returned HP1b chromo inh inconclusive, L3MBTL1 inh -6%, GLS inhibitor -3%, JMJD2A Tudor inconclusive and BAZ2B block 45µM*.
CCc1ccc(CN(Cc2ccco2)c2cnc(S(C)(=O)=O)nc2C(=O)Nc2c(C)cccc2C)cc1 was read as HP1b chromo inh 17%, GLS inhibitor -5%, JMJD2A Tudor inconclusive, BAZ2B block inconclusive and G9a inh inconclusive.
Cc1cc(OCC(=O)Nc2cc(-c3nn4c(C)nnc4s3)ccc2C)ccc1Cl was read as HP1b chromo inh 18%, L3MBTL1 inh 2%, GLS inhibitor inconclusive, JMJD2A Tudor 56µM*, BAZ2B block 12% and G9a inh -3%.
